Screens: PubChem BioAssay, National Center for Advancing Translational Sciences (NCATS)
ELG1 DNA repair = blocks ELG1-dependent DNA repair in HEK293T cells; HEK293T ELG1-luciferase reporter, luminescence, 16 h; DNA damage induced by 5-fluorouridine; Potency, µM (top dose mostly 46.1 µM), for inactives: at the top dose activity change, negative = inhibition, usual class: inhibitors; hit rate 2.3% among 330,000; further: potency means the concentration at half of the fitted maximal effect; nearly all actives have a fitted effect of over 55% in size
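Luminescence from the luciferase reporter, measured 30 min after ONE-Glo reagent at room temperature, was the read-out. Beforehand, 2,000 cells per well were exposed for 16 hr at 37 °C to 5-fluorouridine together with compound or vehicle.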
TDP1 cell CPT = growth inhibition of DT40 Tdp1-/-;hTDP1 cells with camptothecin (screen for TDP1 inhibitors). chicken DT40 Tdp1-/-;hTDP1 cells + 20 nM CPT, ATP luminescence, 48 h. Potency, µM (titrated, usually from 46.2 µM), inactives show top-dose activity change, negative = growth inhibition, hits mostly inhibitors. hit rate 12% among 420,000; further: potency means the concentration at half of the fitted maximal effect; nearly all actives have a fitted effect of over 55% in size
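Chicken DT40 Tdp1-/- cells complemented with human TDP1, 400 cells/well, exposed to compounds plus 20 nM camptothecin for at least 48 h at 37 C; viability read as ATP content by CellTiter-Glo luminescence.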
DT40 TDP1 no CPT = qHTS for Inhibitors of human tyrosyl-DNA phosphodiesterase 1 (TDP1): qHTS in cells in absence of CPT; hit rate 15% among 420,000; AID 686978, 2013; Potency, µM (top dose mostly 46.2 µM), for inactives: at the top dose activity change, negative = growth inhibition, usual class: inhibitors; DT40 Tdp1-/- hTDP1 cells, no CPT, ATP luminescence, 48 h; further: potency means the concentration at half of the fitted maximal effect; nearly all actives have a fitted effect of over 55% in size
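Compound effects on proliferation are scored in DT40 Tdp1-/-;hTDP1 cells in the absence of CPT. ATP levels (CellTiter-Glo luminescence) are recorded after a ≥48 hr, 37 °C incubation.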
Giardia kill = kills Giardia lamblia; AID 540267; activity change, % at 7.66 µM, hits read low; hit rate 0.15% among 340,000; Giardia lamblia trophozoite viability; in the data active means activity change below about -80%; inconclusive means between about -30% and that limit;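 further: parasites exposed to compound for two days anaerobically before the ATP read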
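Anaerobic 48 hrs incubation at 37 deg C of 100 trophozoites/well with test compounds; ATPLite 1-Step luminescence, 15-30 min RT, reports cellular ATP as viability.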
TDP1 inh = inhibitors of human tyrosyl-DNA phosphodiesterase TDP1; Q9NUW8; recombinant TDP1, AlphaScreen DNA substrate cleavage; Potency, µM (series often up to 130 µM), for inactives: at the top dose activity change, negative = inhibition, actives largely listed as inhibitors; hit rate 0.28% among 350,000; AID 485290; further: potency means the concentration at half of the fitted maximal effect; nearly all actives have a fitted effect of over 40% in size
Target sequence (Q9NUW8 whole entry, looked up): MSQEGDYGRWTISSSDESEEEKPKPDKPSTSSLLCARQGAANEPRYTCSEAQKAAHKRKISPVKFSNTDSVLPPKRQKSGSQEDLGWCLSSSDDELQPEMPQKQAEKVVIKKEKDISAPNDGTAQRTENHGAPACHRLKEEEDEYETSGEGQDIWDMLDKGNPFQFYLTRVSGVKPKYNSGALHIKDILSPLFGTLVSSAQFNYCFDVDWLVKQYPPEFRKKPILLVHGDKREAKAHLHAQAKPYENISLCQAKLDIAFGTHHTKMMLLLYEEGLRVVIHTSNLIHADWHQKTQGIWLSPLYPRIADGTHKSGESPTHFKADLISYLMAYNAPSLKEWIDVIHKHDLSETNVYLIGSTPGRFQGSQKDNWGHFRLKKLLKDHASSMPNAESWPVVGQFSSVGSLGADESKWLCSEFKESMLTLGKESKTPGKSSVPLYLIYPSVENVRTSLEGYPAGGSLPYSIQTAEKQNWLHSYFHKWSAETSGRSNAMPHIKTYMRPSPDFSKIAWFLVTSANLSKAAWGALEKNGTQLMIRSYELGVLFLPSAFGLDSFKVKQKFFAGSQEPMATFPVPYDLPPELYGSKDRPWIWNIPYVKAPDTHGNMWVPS
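Here, a 5' biotin and 3' phosphotyrosine-FITC DNA oligonucleotide reports Tdp1 activity: intact substrate bridges AlphaScreen beads, while cleavage leaves a 3' phosphate and drops signal. All incubations at room temperature.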
IL-1B inflam inh = blocks inflammasome-driven IL-1 beta release; THP-1 LPS/ATP IL-1B secretion, AlphaLISA, 16 h; active compounds read low; activity change, % at 57.5 µM; hit rate 4.7% among 360,000; in the data active means activity change below about -50%; inconclusive means mostly about -30% to -49%
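Secreted IL-1B measured by AlphaLISA bead assay after 16 h compound exposure of THP-1 cells; compounds (final up to 57.5 uM) added 1 h before LPS (250 ng/mL) and ATP (1.25 mM) stimulation; lower signal means less secretion.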
Numbers without * were called inactive; u = inconclusive; x = not tested or not shown; [ ] = remark or other dose. A selection: hits, their analogues and other compounds. The true share with any hit is near 19%. Unless noted, the call rests on the fitted dose curve; in most records, active means well fitted curve in the direction sought with a large enough effect; inconclusive means small, poorly fitted or top-dose-only effect, or another doubt; inactive means no such curve, though single readings can be large; an effect the other way counts as inactive or inconclusive. On the % scale 0 is the no-effect control and ±100 the full control effect.

SMILES	ELG1 DNA repair	TDP1 cell CPT	DT40 TDP1 no CPT	Giardia kill	TDP1 inh	IL-1B inflam inh
Cc1ccccc1C(=O)Nc1ccc(-c2nc3ccc(C(=O)c4ccccc4)cc3[nH]2)cc1	u	9.2µM*	5.2µM*	6	5%	25
CCc1ccc(N2C(=O)Cc3c2nc(N)c(C#N)c3N)cc1	u	-11%	-2%	15	7%	12
COc1ccc(CCC(=O)N2c3ccccc3N=C(c3ccc(C(F)(F)F)cc3)C2C(=O)NC(C)C)cc1 (configuration not stated)	x	23µM*	u	x	x	50
COc1cccc(C(=O)CSc2nnc(COc3cccc4cccnc34)o2)c1	u	3.7µM*	4.1µM*	-4	10%	-7
Cc1[nH]c2ccccc2c1SCc1nnc(SCc2ccc(Cl)cc2)n1C	16µM*	u	u	31	11%	x
COc1ccccc1NNC(=O)c1cc(C(C)(C)C)nn1Cc1ccccc1	-2%	1%	23µM*	3	-1%	-56*
CN1CCN(CCCOc2ccc(-c3ccccc3)cc2)CC1	u	u	16µM*	5	x	-82*
CC(C)c1c(O)ccc2c1CCC1[C@@](C)(CO)CCC[C@@]21C (some centres not stated)	x	u	u	x	13%[56.1 µM]	x
Cc1ccccc1NC(=O)Nc1ccc2c(c1)CCC2	u	-1%	-1%	-28	3%[56.1 µM]	-6
CN(CC(=O)Nc1ccccc1Br)CC(=O)NC(c1ccccc1)c1ccccc1	4%	u	u	22	-3%[0.505 µM]	-51*
Cc1oc2ncn(CC(C)C)c(=O)c2c1C(=O)NCCc1ccccc1	x	u	16µM*	x	2%	x
Cc1cccc(NC(=O)c2cnn3ccccc23)c1C	u	1.6µM*	2.1µM*	-2	3%	-53*
Cc1ccccc1NNC(N)=S	-1%	21µM*	23µM*	-8	-9%	u
O=[N+]([O-])c1ccccc1S(=O)(=O)NC1CCCC1	4%	0%	-3%	2	1%	17
COc1ccc(C2CC(c3ccccc3Cl)Nc3ncnn32)cc1OC (configuration not stated)	8%	-28%	u	-19	8%	-3
CC1(C)OC2CC3C4CC(F)C5=CC(=O)C=CC5(C)C4(F)C(O)CC3(C)C2(C(=O)CO)O1 (configuration not stated)	u	-4%	1%	-14	x	-50*
CCCc1cc(=O)[nH]c(SCC(=O)Nc2sc3c(c2C#N)CCC(C)C3)n1 (configuration not stated)	10%	-27%	-22%	-18	5%	12
COC(=O)c1ccc(NC(=O)CC2C(=O)N(c3cccc(F)c3)C(=O)N2CC(C)C)cc1 (configuration not stated)	x	21µM*	13µM*	x	4%	x
CS/C(=N\S(=O)(=O)c1cccs1)Nc1cccc(Cl)c1C	-1%	15µM*	u	u	2%	0
Cc1cnc2c(c1SCC(=O)NCc1ccc(F)cc1)c(=O)n(C)c(=O)n2C	x	-4%	-26%	x	5%	x
CCC(=O)N1c2ccccc2CC1C(=O)NCCc1ccc(Cl)cc1 (configuration not stated)	x	-27%	-13%	x	4%	x
Cc1nc(SCC(=O)NCc2ccco2)[nH]c(=O)c1C	5%	23µM*	-20%	7	-3%	39
COc1ccc(N(C)C(=O)c2cc3c(Cl)nc4ccccc4c3s2)cc1	u	u	21µM*	-4	6%	-68*
O=S(=O)(c1ccc(OC(F)(F)F)cc1)N1CCN(c2nc(-c3ccccc3)nc3ccccc23)CC1	x	-17%	-20%	-22	1%	x
O=C1CSC(=S)N1N=Cc1c(O)ccc2ccccc12	x	21µM*	13µM*	-2	x	32
SMILES	ELG1 DNA repair	TDP1 cell CPT	DT40 TDP1 no CPT	Giardia kill	TDP1 inh	IL-1B inflam inh
O=C(CCC1CCCC1)N1CCc2c([nH]c3ccccc23)C1c1ccc(F)cc1 (configuration not stated)	x	u	u	x	0%	x
CC(=O)Oc1ccc(N(C(C)=O)S(=O)(=O)c2ccc3ccccc3c2)cc1	21µM*	u	21µM*	-6	x	u
O=C(NCc1ccccn1)c1cn(-c2ccccc2)nc1-c1ccc(Cl)cc1	-16%	u	26µM*	0	3%	0
COc1ccc(N2CCN(C(c3cccs3)c3nnnn3C3CCCC3)CC2)cc1 (configuration not stated)	-17%	21µM*	16µM*	-10	14%	-14
Cc1cccc(C)c1NC(=O)C(NS(=O)(=O)c1ccc2c(c1)CCC(=O)N2)c1ccccc1 (configuration not stated)	x	-17%	-26%	x	x	x
Cc1ccc(NC(=S)NC(=O)/C=C/c2ccco2)c(O)c1	-2%	-11%	u	4	6%	-9
Cc1ccc(OCC(O)CN2CCN(Cc3ccc4c(c3)OCO4)CC2)cc1C (configuration not stated)	-15%	-10%	u	10	6%	14
COc1ccc(C(CCN2CCOCC2)c2c(OC)cc(OC)c3ccc(=O)oc23)cc1 (configuration not stated)	u	u	21µM*	u	2%[56.1 µM]	-3
CCC(C)Sc1ccc(-c2nc3ccccn3c2NCc2ccccc2)cc1OC (configuration not stated)	u	u	u	-5	4%	-74*
Cc1ccccc1C1=CCN(c2ncc(NC(=O)c3ccc(Cl)cc3)cc2C(=O)O)CC1	x	u	23µM*	x	-6%	x
CC(C)c1cnc2c(c1SCC(=O)NCc1ccccc1Cl)c(=O)n(C)c(=O)n2C	x	-3%	-20%	x	3%	x
O=C(CCC(=O)OCc1ccc(Br)cc1)Nc1ccccc1	0%	16µM*	u	15	-8%	2
CC(/C=N/NC(=S)Nc1cccc(S(=O)(=O)N(C)C)c1)c1ccccc1 (configuration not stated)	4%	u	u	9	6%	53
O=C(/C=C/c1ccc(O)c(O)c1)O[C@@H]1C[C@@](O)(C(=O)O)C[C@H](O)[C@@H]1O	x	15%	-4%	x	6%[56.1 µM]	x
Cc1nc(Nc2nc3c(c(=O)[nH]2)CCC3)nc2ccccc12	x	5.8µM*	4.1µM*	3	x	-77*
COC(=O)Cc1csc(Nc2ccccc2)n1	u	0%	2%	1	5%	13
O=C(CSc1ncc2c(n1)-c1ccccc1N(Cc1ccc(Cl)cc1)S2(=O)=O)c1ccccc1	x	u	u	x	-5%	x
